# Results as given in PubChem BioAssay.
# Calls of active or inactive are those of the source.
# Target: Luciferin 4-monooxygenase (Photinus pyralis) (UniProt P08659)
# Assay: inhibition of purified Photinus pyralis luciferase – biochemical, luminescence, purified enzyme, 2006 set, primary screen (AID 1141);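 note: cell-free assay with purified firefly luciferase at 100 ng per well in PBS; test concentration not given here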
# Details: purified firefly luciferase, SteadyGlo luminescence, 30 min; higher = more signal, called active from +8 up or from −8 down
# Sequence of Luciferin 4-monooxygenase (Photinus pyralis) (P08659 whole entry, looked up): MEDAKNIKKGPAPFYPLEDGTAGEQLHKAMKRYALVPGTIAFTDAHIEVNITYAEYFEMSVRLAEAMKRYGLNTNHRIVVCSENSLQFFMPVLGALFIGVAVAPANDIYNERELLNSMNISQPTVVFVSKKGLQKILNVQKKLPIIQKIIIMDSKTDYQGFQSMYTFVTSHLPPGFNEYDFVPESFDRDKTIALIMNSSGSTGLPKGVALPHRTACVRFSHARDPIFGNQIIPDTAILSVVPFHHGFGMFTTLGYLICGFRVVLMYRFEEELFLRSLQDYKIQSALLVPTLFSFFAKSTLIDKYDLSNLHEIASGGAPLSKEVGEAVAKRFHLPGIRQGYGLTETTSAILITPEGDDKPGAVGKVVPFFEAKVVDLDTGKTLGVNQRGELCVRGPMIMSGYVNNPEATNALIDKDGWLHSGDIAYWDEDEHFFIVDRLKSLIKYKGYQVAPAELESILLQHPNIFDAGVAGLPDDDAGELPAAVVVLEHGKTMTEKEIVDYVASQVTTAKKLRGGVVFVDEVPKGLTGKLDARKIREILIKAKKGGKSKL
row,Structure (SMILES),z-score
1,CCOC(=O)CCN1C(=O)[C@H]2[C@H]3[C@H](O)[C@H](O)CC(=NOC[C@@H](O)COCc4ccco4)[C@@H]3CC[C@H]2C1=O,0.542 (inactive)
2,COc1ccc([Si](C)(C)[C@H]2[C@H](CC(=O)N3CCC[C@H]3CO)O[C@@]3(C(=O)N(Cc4cccc(N5C(=O)COc6ccccc65)c4)c4ccccc43)[C@@H]2C)cc1,-2.36 (inactive)
3,CC(=O)OC[C@H]1O[C@H](CCON=C(C)CCC(=O)OC[C@H]2O[C@H](C#Cc3ccccc3)C=C[C@@H]2Oc2ccc(C)cc2)C=C[C@@H]1OC(C)=O,0.54 (inactive)
4,CCOC(=O)[C@H](CC(C)C)NC(=O)CCC1CC(OC(=O)NCc2cccc3ccccc23)CC2(CCCC(COC(=O)NCCN3CCOCC3)O2)O1 (stereo partly specified),1.03 (inactive)
5,CN1C(=O)C2C=CC(C(O)C(c3ccccc3)c3ccccc3)N(NC(=O)OC(C)(C)C)C2C1=O (stereo unspecified),-0.0519 (inactive)
6,Cc1cc2c(c(=O)o1)[C@H](O)[C@H]1O[C@H]1C2=O,-0.0074 (inactive)
7,O=C(NN=C1C[C@@H](O)[C@@H](O)[C@@H]2[C@@H]3C(=O)N(c4cccc(Oc5ccccc5)c4)C(=O)[C@@H]3CC[C@@H]12)OCc1ccccc1,0.663 (inactive)
8,COC(=O)C1=CCC(c2cccc(Cl)c2)O1 (stereo unspecified),1.74 (inactive)
9,NC(=O)NCC#Cc1ccc2c(c1)[C@]1(C(=O)N2)[C@H](c2ccc(O)cc2)N2[C@H](c3ccccc3)[C@H](c3ccccc3)OC(=O)[C@H]2[C@@H]1C(=O)N1CCCCCCC1,0.363 (inactive)
10,CC(C)[C@@H](OCc1ccccc1)[C@H](C)C=NOC[C@@H](C)[C@H](OCc1ccccc1)C(C)C,-0.11 (inactive)
11,COc1ccc(O[C@H]2C=C[C@@H](c3ccccc3)O[C@@H]2COC(=O)N2CCCCC2)cc1,0.711 (inactive)
12,CO[C@@H]1COC(=O)CC=C[C@@H](C)[C@H](OC)COC(=O)[C@H](COCc2ccccc2)NC(=O)CC=C[C@H]1C,0.518 (inactive)
13,CO[C@@H]1COC(=O)[C@@H]2CCCN2C(=O)[C@@H](C)COC(=O)[C@H](COCc2ccccc2)NC(=O)CC=C[C@H]1C,0.951 (inactive)
14,CC(=O)OC[C@H]1O[C@H](CCON=C(C)CCN2CCc3nc(-c4ccccc4)c(-c4ccccc4)cc3C2)C=C[C@@H]1OC(C)=O,0.938 (inactive)
15,CCCC[C@@H](O)C1=C(C)C[C@H]2C(=O)N(Cc3ccccc3)C(=O)[C@H]2[C@H]1CO,-0.467 (inactive)
16,O=C1[C@H]2[C@H]3[C@H](O)[C@H](O)CC(=NO[C@@H]4O[C@H](CO)[C@@H](O)[C@H](O)[C@H]4O)[C@H]3CC[C@H]2C(=O)N1C1CCCCC1,0.23 (inactive)
17,COC(=O)C1=C(C)[C@@H](O)[C@@H](C)[C@H](c2c(OC)c(OC)c(C)c(OC)c2OC)O1,-0.0386 (inactive)
18,COc1ccc(-c2ccc3c(n2)CCCN3CC(O)CN2CCCc3nc(C)c(C)cc32)cc1 (stereo unspecified),-1.2 (inactive)

row,Structure (SMILES),z-score
1,CC(C)(C)OC(=O)CC[C@]1(C(=O)NCc2ccccc2)N=C(c2ccc(OCCCO)cc2)O[C@H]1c1ccccc1,0.172 (inactive)
2,CC(=O)OC[C@H]1O[C@H](C#CCCCc2ccccc2)C=C[C@@H]1OC(C)=O,-1.65 (inactive)
3,CS(=O)(=O)CCOC(=O)C1=CC(CCCO)=CC(c2cccs2)N(Cc2cccc(OC(F)(F)F)c2)C=C1C(=O)OCCS(C)(=O)=O (stereo unspecified),-2.01 (inactive)
4,NCCCCCNC(=O)[C@@H]1C[C@@H]2C(=O)N3CCC[C@H]3C(=O)N2[C@@H]1c1cccc(OCCO)c1,-0.115 (inactive)
5,CC(C)=C1C(=O)C(c2ccccc2)=C2CN3C(=O)N(CCc4ccccc4)C(=O)[C@]3(Cc3ccc(F)cc3)[C@H]21,0.98 (inactive)
6,COc1ccc(COC(=O)NN=C2C[C@@H](O)[C@@H](O)[C@@H]3[C@@H]4C(=O)N(Cc5ccc6c(c5)OCO6)C(=O)[C@@H]4CC[C@@H]23)cc1,-0.283 (inactive)
7,CCOC(=O)C[C@H]1[C@H](OC(=O)c2ccc(C(=O)c3ccccc3)cc2)[C@@H](NC(=O)c2ccc(-c3ccccc3)cc2)c2cc(OCCCO)ccc2N1C(=O)c1ccc2ccccc2n1,0.881 (inactive)
8,C[C@@H]1CC[C@H]2C(=O)O[C@H](COc3ccc(C(C)(C)C)cc3)CN2[C@H]1c1ccc(Br)cc1,-1.36 (inactive)
9,CC(C)CON=C1C[C@@H](O)[C@@H](O)[C@@H]2[C@@H]3C(=O)N([C@@H](C)c4ccccc4)C(=O)[C@@H]3CC[C@H]12,0.407 (inactive)
10,O=C1CCCC=C1C(O)CCOCc1ccccc1 (stereo unspecified),-0.0361 (inactive)
11,CCc1cccc(NC(=O)O[C@H]2[C@H](OC(=O)Nc3ccc4c(c3)OCO4)[C@@H](OC(=O)Nc3ccc4c(c3)OCO4)[C@@H](OC)O[C@@H]2CO)c1,-7.34 (inactive)
12,O=C1[C@H]2[C@H]3[C@H](O)[C@H](O)CC(=NO[C@@H]4O[C@H](CO)[C@@H](O)[C@H](O)[C@H]4O)[C@@H]3CC[C@H]2C(=O)N1Cc1ccc2c(c1)OCO2,0.949 (inactive)
13,COC(=O)[C@H](C)NC(=O)[C@@H](C)CO,0.877 (inactive)
14,CC1CC/C=C\[C@H]2OC34C=CCN(Cn5nnc6ccccc65)C(=O)[C@H]3N(CCO)C(=O)[C@@H]4C2C(=O)O1 (stereo partly specified),-1.98 (inactive)
15,O=C1CCCC2OC12C(O)CCc1ccccc1 (stereo unspecified),-0.443 (inactive)
16,CO[C@@H]1COC(=O)[C@H](C)NC(=O)[C@@H](C)COC(=O)CCC[C@H]1C,0.981 (inactive)
17,CCN1C(=O)[C@H]2[C@H]3[C@H](O)[C@H](O)CC(=NOC[C@@H](C)[C@H](OCc4ccccc4)C(C)C)[C@@H]3CC[C@H]2C1=O,0.646 (inactive)
18,O=C1[C@H]2[C@H]3[C@H](O)[C@H](O)CC(=NOCc4ccccc4)[C@@H]3CC[C@H]2C(=O)N1C1CCCCC1,0.0264 (inactive)
